Experiments:
Settings in all cases: concentration: 1 μM, replicates: in singlicate; n = 1
PIK3C2G = test system: PIK3C2G
PIK3CA = test system: PIK3CA
PIK3CB = test system: PIK3CB
PIK3CD = test system: PIK3CD
PIK3CG = test system: PIK3CG
PIK4CB = test system: T1, PIK4CB
T1 construct: gene PI4KB

PIKFYVE = test system: PIKFYVE
PIM1 = test system: PIM1
PIM2 = test system: PIM2
PIM3 = test system: PIM3
PIP5K1A = test system: PIP5K1A
PIP5K1C = test system: PIP5K1C
PIP5K2B = test system: PIP5K2B
PIP5K2C = test system: T2, PIP5K2C
T2 construct: gene PIP4K2C

PKAC-alpha = test system: T3, PKAC-alpha
T3 construct: gene PRKACA

PKAC-beta = test system: T4, PKAC-beta
T4 construct: gene PRKACB

PKMYT1 = test system: PKMYT1
PKN1 = test system: PKN1
PKN2 = test system: PKN2
PLK1 = test system: PLK1
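Also: KINOMEscan kinase panel screen.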

SMILES | %Inh (PIK3C2G) [%] | %Inh (PIK3CA) [%] | %Inh (PIK3CB) [%] | %Inh (PIK3CD) [%] | %Inh (PIK3CG) [%] | %Inh (PIK4CB) [%] | %Inh (PIKFYVE) [%] | %Inh (PIM1) [%] | %Inh (PIM2) [%] | %Inh (PIM3) [%] | %Inh (PIP5K1A) [%] | %Inh (PIP5K1C) [%] | %Inh (PIP5K2B) [%] | %Inh (PIP5K2C) [%] | %Inh (PKAC-alpha) [%] | %Inh (PKAC-beta) [%] | %Inh (PKMYT1) [%] | %Inh (PKN1) [%] | %Inh (PKN2) [%] | %Inh (PLK1) [%]
Cc1ccc(C)c(NC(=O)NC2CCN(c3ccnc(Nc4ccc(F)cc4)n3)C2)c1 (stereo not drawn) [GSK1379720] | 0 | 0 | 0 | 8 | 0 | 0 | 0 | 15 | 0 | 0 | 0 | 65 | 38 | 47 | 0 | 0 | 5 | 0 | 0 | 0
COc1cccc(-c2ccc3c(NC(=O)C4CC4)n[nH]c3n2)c1 [SB-710903] | 0 | 0 | 0 | 9 | 0 | 0 | 27 | 12 | 0 | 0 | 58 | 65 | 20 | 64 | 0 | 0 | 8 | 0 | 0 | 0
CC(C)c1nc(-c2cccc(NS(=O)(=O)c3c(F)cccc3F)c2F)c(-c2ccnc(Nc3ccc(N4CCOCC4)nc3)n2)s1 [GSK2008607] | 0 | 6 | 0 | 0 | 0 | 0 | 31 | 11 | 0 | 0 | 0 | 45 | 0 | 87 | 0 | 0 | 24 | 6 | 0 | 0
COc1cccc(C(=O)Nc2cccc(Oc3ccc4nc(NC(=O)C5CC5)cn4n3)c2)c1 | 1 | 0 | 0 | 0 | 0 | 0 | 0 | 9 | 11 | 17 | 0 | 10 | 0 | 28 | 6 | 47 | 0 | 0 | 4 | 0
Cl.Cl.NCC(NCc1ccc(-c2ccnc3[nH]ccc23)s1)c1ccccc1 (stereo not drawn) [GSK1321565] | 0 | 0 | 19 | 2 | 21 | 4 | 3 | 17 | 0 | 0 | 71 | 63 | 45 | 39 | 97.9 | 94.9 | 0 | 30 | 64 | 0
COc1cc(Nc2nccc(N3CCC(NC(=O)Nc4cccc(C(C)=O)c4)C3)n2)cc(OC)c1OC (stereo not drawn) [GSK1379753] | 0 | 5 | 0 | 46 | 20 | 78 | 0 | 0 | 0 | 0 | 0 | 46 | 5 | 86 | 0 | 0 | 0 | 0 | 0 | 0
COc1cc2c(cc1OCCN1CCNCC1)ncc1c3ccc(C#N)cc3[nH]c21 | 0 | 8 | 0 | 3 | 31 | 33 | 14 | 10 | 92.2 | 52 | 58 | 1 | 46 | 16 | 0 | 0 | 0 | 61 | 41 | 28
Cc1ccc(C(=O)Nc2ccc(Nc3ccnc4cc(-c5nccs5)ccc34)cc2O)cc1.Cl [GW494702] | 23 | 0 | 0 | 0 | 0 | 30 | 0 | 0 | 6 | 0 | 0 | 9 | 0 | 28 | 0 | 0 | 0 | 0 | 0 | 1
CC(=O)N1CCN(c2ccc(Nc3nccc(-c4sc(C(C)C)nc4-c4cccc(NS(=O)(=O)c5cccc(Cl)c5)c4)n3)cn2)CC1 [GSK1660437] | 0 | 0 | 13 | 0 | 0 | 0 | 0 | 0 | 0 | 89 | 0 | 15 | 15 | 66 | 0 | 6 | 0 | 57 | 12 | 0
COc1cccc(NC(=O)NC2CCN(c3ccnc(Nc4cc(OC)c(OC)c(OC)c4)n3)C2)c1 (stereo not drawn) [GSK1379763] | 0 | 0 | 0 | 51 | 8 | 78 | 0 | 0 | 0 | 0 | 0 | 57 | 0 | 91.1 | 0 | 0 | 64 | 0 | 0 | 15
COc1ccc(-c2coc3ccc(-c4nnc(SCc5ccc(OC)c(C(F)(F)F)c5)o4)cc23)cc1 | 13 | 0 | 27 | 11 | 0 | 0 | 0 | 0 | 18 | 4 | 0 | 0 | 4 | 0 | 15 | 3 | 17 | 24 | 3 | 0
O=C(Nc1n[nH]c2cc(-c3ccoc3)ccc12)C1CC1 [SB-738481] | 0 | 0 | 13 | 5 | 12 | 8 | 1 | 0 | 0 | 0 | 28 | 0 | 18 | 0 | 0 | 2 | 0 | 0 | 22 | 3
Nc1ncc(-c2ccc3nccc(-c4ccncc4)c3c2)cc1S(=O)(=O)N1CCOCC1 [GSK1627798] | 99.1 | 100 | 77 | 94.1 | 99.5 | 96.1 | 0 | 0 | 0 | 0 | 0 | 0 | 5 | 30 | 0 | 0 | 11 | 12 | 0 | 0
CN1CCN(CCCNc2nccc(-c3c(-c4ccc(F)cc4)nn4cc(C(F)(F)F)ccc34)n2)CC1 [GW621581] | 3 | 0 | 0 | 10 | 0 | 1 | 95.6 | 10 | 0 | 0 | 0 | 11 | 0 | 0 | 0 | 9 | 0 | 12 | 0 | 0
COc1cc(Nc2nccc(N3CCC(NC(=O)c4cc5ccccc5s4)C3)n2)cc(OC)c1OC (stereo not drawn) [GSK1379760] | 0 | 0 | 0 | 14 | 0 | 0 | 6 | 16 | 0 | 3 | 26 | 52 | 15 | 92.6 | 18 | 0 | 0 | 0 | 1 | 17
